# Laboratory results: PubChem BioAssay (NCATS)
# Records with an inconclusive call do not appear. Where a call stands in place of a potency, no number is given. Activity calls are given as the source filed them. Unless noted, calls follow the shape of the full dose curve.
# What was measured:
# [1] = molecular target: Peroxisome proliferator-activated receptor delta (Homo sapiens) (UniProt Q03181); experiment: qHTS assay for small molecule agonists of peroxisome proliferator-activated receptor delta signaling (AID 588534)
# Chain of Peroxisome proliferator-activated receptor delta (Homo sapiens) (Q03181 whole entry, looked up): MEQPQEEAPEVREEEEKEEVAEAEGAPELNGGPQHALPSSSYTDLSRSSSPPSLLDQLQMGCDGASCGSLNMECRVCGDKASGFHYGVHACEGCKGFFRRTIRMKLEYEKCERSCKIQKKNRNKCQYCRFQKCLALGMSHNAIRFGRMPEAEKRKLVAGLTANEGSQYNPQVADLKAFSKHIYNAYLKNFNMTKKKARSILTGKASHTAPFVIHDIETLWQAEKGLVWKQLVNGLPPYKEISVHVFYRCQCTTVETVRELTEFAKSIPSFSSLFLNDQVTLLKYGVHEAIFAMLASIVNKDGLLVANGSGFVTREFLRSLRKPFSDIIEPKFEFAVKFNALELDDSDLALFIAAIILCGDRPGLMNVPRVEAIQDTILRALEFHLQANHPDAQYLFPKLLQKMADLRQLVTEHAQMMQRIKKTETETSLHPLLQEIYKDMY
# How it was run: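 Fluorescence from CCF4 substrate cleavage by beta-lactamase reporter, read 2 hrs at RT, measured agonist activity. Compounds were tested with 18 hrs exposure at 37 C. Concentration-response data fitted to Hill equation.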
# [2] = molecular target: Peroxisome proliferator-activated receptor gamma (Homo sapiens) (UniProt P37231); experiment: qHTS assay for small molecule agonists of peroxisome proliferator-activated receptor gamma signaling (AID 588536; active = well fitted curve in the direction sought with a large enough effect in the signal ratio, with a control signal flat, not every such curve was filed as active; the % refers to the signal ratio)
# Chain of Peroxisome proliferator-activated receptor gamma (Homo sapiens) (P37231 whole entry, looked up): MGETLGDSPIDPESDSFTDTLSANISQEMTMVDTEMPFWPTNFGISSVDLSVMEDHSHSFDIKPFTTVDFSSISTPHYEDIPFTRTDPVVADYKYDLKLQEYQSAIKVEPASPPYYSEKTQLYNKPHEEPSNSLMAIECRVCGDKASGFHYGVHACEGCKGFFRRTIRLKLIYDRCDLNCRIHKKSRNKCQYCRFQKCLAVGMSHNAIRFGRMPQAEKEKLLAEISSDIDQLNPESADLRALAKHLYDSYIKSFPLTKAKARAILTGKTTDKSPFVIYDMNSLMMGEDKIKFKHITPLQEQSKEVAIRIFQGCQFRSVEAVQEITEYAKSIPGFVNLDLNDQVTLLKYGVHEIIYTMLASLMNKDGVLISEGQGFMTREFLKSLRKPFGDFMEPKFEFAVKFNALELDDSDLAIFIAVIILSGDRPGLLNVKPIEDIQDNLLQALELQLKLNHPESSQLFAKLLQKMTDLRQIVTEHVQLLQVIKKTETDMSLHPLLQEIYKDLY
# How it was run: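 PPAR-gamma-UAS-bla HEK293 cells in medium with 1% charcoal/dextran-treated FBS were exposed to compounds for 16 h at 37 C. Beta-lactamase activity was read with CCF4 substrate (405 nm excitation, 460/530 nm emission).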
# [3] = molecular target: Vitamin D3 receptor (Homo sapiens) (UniProt P11473); experiment: qHTS assay for small molecule agonists of vitamin D receptor signaling (AID 588543)
# Chain of Vitamin D3 receptor (Homo sapiens) (P11473 whole entry, looked up): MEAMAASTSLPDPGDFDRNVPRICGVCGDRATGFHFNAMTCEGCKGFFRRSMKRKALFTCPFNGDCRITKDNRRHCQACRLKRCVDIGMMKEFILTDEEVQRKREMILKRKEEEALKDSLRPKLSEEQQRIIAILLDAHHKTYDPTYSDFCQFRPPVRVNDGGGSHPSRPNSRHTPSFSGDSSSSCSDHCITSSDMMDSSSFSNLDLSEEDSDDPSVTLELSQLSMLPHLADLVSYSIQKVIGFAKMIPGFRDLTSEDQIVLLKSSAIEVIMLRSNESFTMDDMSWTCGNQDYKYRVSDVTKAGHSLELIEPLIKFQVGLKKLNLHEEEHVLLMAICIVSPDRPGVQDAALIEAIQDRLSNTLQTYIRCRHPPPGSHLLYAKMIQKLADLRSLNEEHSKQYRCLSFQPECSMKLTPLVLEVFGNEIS
# How it was run: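 GeneBLAzer VDR-UAS-bla HEK293T cells in 2% charcoal-stripped FBS medium were dosed with compound titrations for 16 h at 37 °C; CCF4 β-lactamase readout (405 nm ex, 460/530 nm em). EC50 and efficacy from Hill fits, normalized to 50 nM calcitriol (100%) and DMSO (0%).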
# [4] = qHTS assay for small molecule antagonists of retinoid X receptor alpha signaling (AID 588546; active = well fitted inhibition curve with a large enough effect in the signal ratio, with a control signal flat, not every such curve was filed as active; the % refers to the signal ratio;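 also: cells stimulated with 9-cis-retinoic acid as agonist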); conditions: HEK293T RXRa-UAS-bla, beta-lactamase ratio, antagonist mode; measured here: W530 green channel, cytotoxicity proxy
# How it was run: (§1)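 Beta-lactamase reporter inhibition, read as CCF4 fluorescence ratio (ex 405, em 460/530 nm) after 2 h at RT. HEK293T UAS-bla cells, 2500/well, were stimulated with 9-cis-RA at 500 or 100 nM final alongside test compound for 18 h at 37 C.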
# [5] = molecular target: Retinoic acid receptor RXR-alpha (Homo sapiens) (UniProt P19793); experiment: as above; conditions: HEK293T RXRa-UAS-bla, beta-lactamase ratio, antagonist mode
# Chain of Retinoic acid receptor RXR-alpha (Homo sapiens) (P19793 whole entry, looked up): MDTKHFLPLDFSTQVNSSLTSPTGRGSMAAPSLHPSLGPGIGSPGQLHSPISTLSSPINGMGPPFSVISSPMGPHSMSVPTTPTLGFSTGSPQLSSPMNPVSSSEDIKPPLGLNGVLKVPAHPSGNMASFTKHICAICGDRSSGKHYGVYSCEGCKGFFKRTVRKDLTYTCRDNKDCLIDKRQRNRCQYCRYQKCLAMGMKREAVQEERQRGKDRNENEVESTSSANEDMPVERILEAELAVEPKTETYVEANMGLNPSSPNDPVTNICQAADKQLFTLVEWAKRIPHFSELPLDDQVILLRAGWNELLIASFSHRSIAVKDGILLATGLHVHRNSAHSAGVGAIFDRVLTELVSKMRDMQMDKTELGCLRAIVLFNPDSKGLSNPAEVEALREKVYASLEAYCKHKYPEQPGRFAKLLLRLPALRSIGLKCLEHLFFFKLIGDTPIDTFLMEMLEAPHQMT
# How it was run: as §1
# [6] = qHTS assay for environmental chemicals that activate the Aryl hydrocarbon Receptor (AhR) signaling pathway (AID 651777; active = well fitted curve in the direction sought with a large enough effect; an effect the other way counts as inactive or inconclusive; also: nearly all actives have a fitted effect of over 15% in size); conditions: 1A2-DRE human hepatoma cells, luciferase, 24 h; activation: stronger effect = higher value
# How it was run: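 1A2-DRE human hepatoma reporter line; 1,200 cells/well; cmpd or DMSO 24 h, 37 C/5% CO2; One-Glo 30 min RT; luciferase lum.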
# [7] = molecular target: Peroxisome proliferator-activated receptor alpha (Homo sapiens) (UniProt Q07869); experiment: qHTS assay for small molecule agonists of the peroxisome proliferator-activated receptor alpha (PPARalpha) signaling pathway (AID 651778; active = well fitted curve in the direction sought with a large enough effect; an effect the other way counts as inactive or inconclusive); conditions: PathHunter PPARalpha complementation, chemiluminescence, 6 h; max response: stronger effect = higher value
# Chain of Peroxisome proliferator-activated receptor alpha (Homo sapiens) (Q07869 whole entry, looked up): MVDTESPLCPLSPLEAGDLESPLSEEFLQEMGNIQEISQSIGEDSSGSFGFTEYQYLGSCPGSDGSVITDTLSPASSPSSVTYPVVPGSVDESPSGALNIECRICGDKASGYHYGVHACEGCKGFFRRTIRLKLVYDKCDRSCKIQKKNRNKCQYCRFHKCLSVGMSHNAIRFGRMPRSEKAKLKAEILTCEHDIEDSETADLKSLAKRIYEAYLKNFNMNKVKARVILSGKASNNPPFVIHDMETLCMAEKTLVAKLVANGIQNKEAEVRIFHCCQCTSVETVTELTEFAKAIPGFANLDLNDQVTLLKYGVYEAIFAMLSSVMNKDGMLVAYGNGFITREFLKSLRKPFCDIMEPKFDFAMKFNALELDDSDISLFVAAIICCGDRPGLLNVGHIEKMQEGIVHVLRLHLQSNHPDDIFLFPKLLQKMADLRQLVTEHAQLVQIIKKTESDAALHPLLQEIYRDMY
# How it was run: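 Chemiluminescence from complemented enzyme reported PPARalpha activation in cells after 6 hr of compound treatment at 37 C. The detection reagent was incubated for 60 min at room temperature, and compounds were scored as agonists.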
# [8] = qHTS assay for small molecule agonists of the antioxidant response element (ARE) signaling pathway measured by Nrf2-dependant transcriptional activity (AID 720636; active = well fitted curve in the direction sought with a large enough effect in the repeat runs; an effect the other way counts as inactive or inconclusive;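 also: HepG2 cells with an ARE-driven luciferase reporter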)
# How it was run: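 Cells: ARE-luc HepG2 with Nrf2-responsive luciferase. Medium contained 1% dialyzed FBS. Compound exposure lasted 16 hr at 37 C and 5% CO2, followed by ONE-Glo luciferase detection.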
# [9] = qHTS assay for small molecule agonists of the antioxidant response element (ARE) signaling pathway measured by Nrf2-dependant transcriptional activity - cell viability counter screen (AID 720653; active = well fitted curve in the direction sought with a large enough effect in the repeat runs; an effect the other way counts as inactive or inconclusive); conditions: ARE-bla HepG2 viability, CellTiter-Glo ATP luminescence, 16 h; max response: stronger effect = lower value
# How it was run: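 Cytotoxicity counter screen: intracellular ATP quantified by CellTiter-Glo luminescence in the same ARE-bla HepG2 plates, after 16 h compound exposure and a 2 h beta-lactamase substrate step.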
# [10] = qHTS assay for cell viability of HEK293 cells (AID 743288; active = well fitted curve in the direction sought with a large enough effect; an effect the other way counts as inactive or inconclusive; also: nearly all actives have a fitted effect of over 50% in size); conditions: ATP luminescence (CellTiter-Glo), 18 h; max response: stronger effect = lower value
# How it was run: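 Parental HEK293 cells were seeded at 2,000 cells/well, rested at least 5 h at 37 C, then exposed to compounds in DMSO for 18 h at 37 C. Viability was read as ATP-dependent luciferase luminescence after 30 min at room temperature.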
# [11] = qHTS assay for small molecule antagonists of peroxisome proliferator-activated receptor delta signaling (AID 588535; active = well fitted inhibition curve with a large enough effect in the signal ratio, with a control signal flat, not every such curve was filed as active; the % refers to the signal ratio;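 as to max response: cells co-treated with a PPAR-delta agonist as stimulator during compound exposure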); conditions: HEK293T PPARd-UAS-bla, beta-lactamase FRET ratio, 18 h; 460 nm channel
# How it was run: (§2)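 HEK293T PPAR-delta-UAS-bla cells, 4000/well, 2% charcoal/dextran FBS; 5 h 37 C; cpd titration; 18 h 37 C; CCF4 2 h RT; FI 460/530 nm; Hill fit → IC50, efficacy.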
# [12] = molecular target: Peroxisome proliferator-activated receptor delta (Homo sapiens) (UniProt Q03181); experiment: as above
# How it was run: as §2
# [13] = molecular target: Peroxisome proliferator-activated receptor gamma (Homo sapiens) (UniProt P37231); experiment: qHTS assay for small molecule antagonists of peroxisome proliferator-activated receptor gamma signaling (AID 588537; active = well fitted inhibition curve with a large enough effect in the signal ratio, with a control signal flat, not every such curve was filed as active; the % refers to the signal ratio;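 also: reporter cells co-stimulated with 50 nM rosiglitazone agonist during compound treatment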)
# How it was run: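 Antagonist mode, beta-lactamase reporter in HEK293; charcoal/dextran FBS 1%; 3000 cells/well, 37 C 6-6.5 h; cpd titration + rosiglitazone 50 nM final, 16 h 37 C; CCF4, 2 h RT; 460/530 nm; Hill fit → IC50, efficacy.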
# [14] = molecular target: Thyroid hormone receptor beta (Homo sapiens) (UniProt P10828); experiment: qHTS assay for small molecule agonists of thyroid hormone receptor beta signaling (AID 588545)
# Chain of Thyroid hormone receptor beta (Homo sapiens) (P10828 whole entry, looked up): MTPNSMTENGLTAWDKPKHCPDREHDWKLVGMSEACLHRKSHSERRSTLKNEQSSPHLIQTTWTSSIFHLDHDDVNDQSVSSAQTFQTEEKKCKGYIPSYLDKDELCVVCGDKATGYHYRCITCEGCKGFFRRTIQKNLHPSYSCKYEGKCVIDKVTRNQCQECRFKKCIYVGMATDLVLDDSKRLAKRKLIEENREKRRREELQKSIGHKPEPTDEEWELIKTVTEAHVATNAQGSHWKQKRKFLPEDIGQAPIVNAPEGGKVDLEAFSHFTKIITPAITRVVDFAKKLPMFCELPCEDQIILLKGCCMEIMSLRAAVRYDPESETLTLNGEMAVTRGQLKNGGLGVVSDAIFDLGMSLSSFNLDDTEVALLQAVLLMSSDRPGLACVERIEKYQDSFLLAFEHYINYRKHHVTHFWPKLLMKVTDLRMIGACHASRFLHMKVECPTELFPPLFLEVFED
# How it was run: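 In this cell-based screen, titrated compounds act on HEK 293 cells held in medium with 2% charcoal/dextran FBS, NEAA and pyruvate for 18 hrs at 37 C. Responses are expressed relative to T3 (10 nM) as 100% and basal DMSO as 0%.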
# [15] = qHTS assay for small molecule activators of the p53 signaling pathway (AID 651743; active = well fitted activation curve with a large enough effect in the signal ratio, not every such curve was filed as active; the % refers to the signal ratio; also: series mostly up to about 92 µM); conditions: HCT-116 p53RE-bla, beta-lactamase FRET ratio, 16 h; activation: stronger effect = higher value
# How it was run: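 Read-out is fluorescence intensity from the LiveBLAzer B/G FRET substrate, added for 2 hours at room temperature after HCT-116 p53RE-bla cells had been incubated with compounds for 16 hours at 37 C.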
# [16] = qHTS assay for cell viability of the p53RE-bla HCT-116 cell line (AID 743292; active = well fitted curve in the direction sought with a large enough effect; an effect the other way counts as inactive or inconclusive; also: nearly all actives have a fitted effect of over 55% in size)
# How it was run: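 HCT-116 p53RE-bla cells seeded 4,000/well; 5 h at 37 C; compound (DMSO) added; 16 h at 37 C; CellTiter-Glo added, 30 min RT; luminescence read.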
# [17] = molecular target: Vitamin D3 receptor (Homo sapiens) (UniProt P11473); experiment: qHTS assay for small molecule antagonists of vitamin D receptor signaling (AID 588541);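 also: receptor activated by calcitriol during compound treatment; series mostly up to about 77 µM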
# How it was run: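 Antagonist-mode beta-lactamase reporter assay: HEK293T VDR-UAS-bla cells were exposed to titrated compound alongside 1-alpha,25-dihydroxyvitamin D3 at 3 nM final for 16 h. Values were normalized to the 50 nM agonist control and DMSO basal, with IC50 and efficacy from Hill equation fits.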
# [18] = qHTS assay for small molecule agonists of retinoid X receptor alpha signaling (AID 588544); conditions: HEK293T RXRa-UAS-bla, beta-lactamase reporter, 18 h; 530 nm emission
# [19] = molecular target: Retinoic acid receptor RXR-alpha (Homo sapiens) (UniProt P19793); experiment: as above
# [20] = molecular target: Thyroid hormone receptor beta (Homo sapiens) (UniProt P10828); experiment: qHTS assay for small molecule antagonists of thyroid hormone receptor beta signaling (AID 588547; active = well fitted inhibition curve with a large enough effect in the signal ratio, with a control signal flat, not every such curve was filed as active; the % refers to the signal ratio;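 also: cells stimulated with 0.4 nM T3 agonist during compound exposure; series mostly up to about 77 µM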); conditions: TR-UAS-bla HEK293, beta-lactamase ratio, antagonist mode, 18 h
# How it was run: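 Inhibition of T3-driven (0.4nM final) beta-lactamase reporter activity was measured over 0.59 nM to 92 uM compound after 18 h at 37 C. The cells were GripTite HEK293 TR-UAS-bla in charcoal/dextran-stripped serum, with CCF4 ratio read-out and IC50 from Hill fits.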
# [21] = molecular target: Nuclear receptor subfamily 1 group I member 2 (Rattus norvegicus) (UniProt Q9R1A7); experiment: qHTS assay for small molecule activators of the rat pregnane X receptor (rPXR) signaling pathway (AID 651751; call rule not given here); conditions: rPXR reporter cells, luciferase (One-Glo), 24 h
# Chain of Nuclear receptor subfamily 1 group I member 2 (Rattus norvegicus) (Q9R1A7 whole entry, looked up): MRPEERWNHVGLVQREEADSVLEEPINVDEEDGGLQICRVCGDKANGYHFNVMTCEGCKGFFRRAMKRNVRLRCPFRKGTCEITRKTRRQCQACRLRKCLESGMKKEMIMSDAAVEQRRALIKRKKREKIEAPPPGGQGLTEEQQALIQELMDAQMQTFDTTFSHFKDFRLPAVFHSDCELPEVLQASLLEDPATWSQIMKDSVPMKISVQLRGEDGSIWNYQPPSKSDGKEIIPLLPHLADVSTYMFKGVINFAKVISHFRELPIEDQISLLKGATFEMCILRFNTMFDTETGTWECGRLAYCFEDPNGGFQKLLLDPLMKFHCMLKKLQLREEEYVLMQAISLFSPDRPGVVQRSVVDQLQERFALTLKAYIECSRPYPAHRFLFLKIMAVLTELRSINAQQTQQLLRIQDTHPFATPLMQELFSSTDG
# [22] = qHTS assay for small molecule activators of the human pregnane X receptor (PXR) signaling pathway (AID 720659; call rule not given here)
# [23] = qHTS assay for small molecule agonists of the antioxidant response element (ARE) signaling pathway (AID 651741; active = well fitted activation curve with a large enough effect in the signal ratio; the % refers to the signal ratio)
# How it was run: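 Quantitative HTS in HepG2 cells stably expressing an ARE-beta-lactamase reporter; 16 h compound exposure at 37 C, followed by 2 h room-temperature incubation with LiveBLAzer B/G FRET substrate and fluorescence measurement.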
# [24] = qHTS assay for small molecule activators of the nuclear factor-kappa B (NF-kB) signaling pathway (AID 651749; active = well fitted activation curve with a large enough effect in the signal ratio; the % refers to the signal ratio; also: series mostly up to about 77 µM); conditions: NF-kB-bla ME-180 cells, beta-lactamase FRET ratio, 16 h; activation: stronger effect = higher value
# How it was run: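 Readout: beta-lactamase reporter driven by an NF-kB response element, detected fluorescently as loss of FRET. Cells were the ME-180 line, treated 16 hr at 37C with pin-transferred compound.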
smiles,measurement,setting,value
O=C(c1ccc(Cl)cc1)c1ccc(Cl)cc1,outcome,[1],inactive
O=C1CCCC/C=C/CCCCCCCCCO1,outcome,[1],inactive
Cc1ccc(S(=O)(=O)Oc2ccc(N=Nc3ccc(-c4ccc(N=Nc5c(O)ccc6cc(S(=O)(=O)O)cc(S(=O)(=O)O)c56)c(C)c4)cc3C)cc2)cc1,outcome,[1],inactive
ICCc1ccccc1,outcome,[1],inactive
Clc1cc(Cl)c(Cl)cc1Cl,outcome,[1],inactive
CCCCOCCOCCOC(C)=O,outcome,[1],inactive
Nc1cc([N+](=O)[O-])ccc1O,outcome,[1],inactive
COc1c(Cl)ccc(Cl)c1C(=O)O,outcome,[1],inactive
Cc1ccccc1C(=O)O,outcome,[1],inactive
c1cc2c3c(c1)ccc1cccc(c13)C2,outcome,[1],inactive
c1ccc2n[nH]nc2c1,outcome,[1],inactive
Cc1cscn1,outcome,[1],inactive
O=[N+]([O-])c1ccc(Cl)cc1Cl,outcome,[1],inactive
Nc1nc(N)nc(-c2ccccc2)n1,outcome,[1],inactive
Nc1ccc([N+](=O)[O-])c(N)c1,outcome,[1],inactive
CCOc1cccc(N)c1,outcome,[1],inactive
ClC/C=C/CCl,outcome,[1],inactive
CC(=O)c1nccs1,outcome,[1],inactive
CC(=O)Nc1ccc(C)cc1,outcome,[1],inactive
CC(=O)C1(C)CC2=C(CCCC2(C)C)CC1C (stereo not drawn),outcome,[1],inactive
CCNS(=O)(=O)c1ccc(C)cc1,outcome,[1],inactive
CO[Si](OC)(OC)c1ccccc1,outcome,[1],inactive
Cc1ccccc1OCC1CO1 (stereo not drawn),outcome,[1],inactive
O=C(Cl)c1cccc(C(=O)Cl)c1,outcome,[1],inactive
C=C(C)C(=O)OCCOC(=O)C(=C)C,outcome,[1],inactive
CCOc1cc(OCC)c(C(C)=O)cc1OCC,outcome,[1],inactive
O=C(Cl)c1c(Cl)cccc1Cl,outcome,[1],inactive
CC12CCC(CC1=O)C2(C)C (stereo not drawn),outcome,[1],inactive
COC(=O)c1ccccc1,outcome,[1],inactive
O=C(O)CNC(=O)c1ccc(CO)o1,outcome,[1],inactive
Brc1cc(Oc2cc(Br)c(Br)c(Br)c2Br)c(Br)c(Br)c1Br,outcome,[1],inactive
CC(C)Nc1ccccc1,outcome,[1],inactive
C/C(=C\C(C)CC(C)CC(C)C)C1CC(=O)OC1=O (stereo not drawn),outcome,[1],inactive
Cc1cc(C)cc(O)c1,outcome,[1],inactive
CCOP(=O)(SC(C)CC)N1CCSC1=O (stereo not drawn),outcome,[1],inactive
same,Potency,[2],inactive
same,outcome,[3],inactive
same,max response,[4],-8.5%
same,max response,[5],14.8% (inactive)
same,activation,[6],-0.193% (inactive)
same,max response,[7],1.22% (inactive)
same,Potency,[8],inactive
same,max response,[9],14.1% (inactive)
same,max response,[10],6.21% (inactive)
CC(C)S,outcome,[1],inactive
CCC(Cl)CC(Cl)C(Cl)C(Cl)C(Cl)C(C)Cl (stereo not drawn),outcome,[1],inactive
Nc1cccc(S(=O)(=O)O)c1,outcome,[1],inactive
CC(C)C(C(=O)OC(C#N)c1cccc(Oc2ccccc2)c1)c1ccc(Cl)cc1 (stereo not drawn),outcome,[1],inactive
same,max response,[11],-0.258%
same,Potency,[12],inactive
same,Potency,[2],inactive
same,Potency,[13],inactive
same,Potency,[14],inactive
same,activation,[15],0.961% (inactive)
same,activation,[6],2.62% (inactive)
same,max response,[7],0.669% (inactive)
same,Potency,[8],inactive
same,max response,[9],-14.8% (inactive)
same,max response,[10],-26.6% (inactive)
same,Potency,[16],inactive
CCCCN(CCCC)CCCC,outcome,[1],inactive
C=Cc1ccccn1,outcome,[1],inactive
CCCCCCCC[Si](Cl)(Cl)Cl,outcome,[1],inactive
CCc1cnc(C2=NC(C)(C(C)C)C(=O)N2)c(C(=O)O)c1 (stereo not drawn),outcome,[1],inactive
same,max response,[11],6.03%
same,Potency,[12],inactive
same,Potency,[2],inactive
same,Potency,[13],inactive
same,Potency,[17],inactive
same,outcome,[3],inactive
same,max response,[18],-15.1%
same,Potency,[19],inactive
same,Potency,[14],inactive
same,activity change % (negative = inhibition),[20],-0.801% (inactive)
same,activation,[6],-2.09% (inactive)
same,Potency,[8],inactive
same,max response,[9],16.5% (inactive)
same,max response,[10],4.64% (inactive)
same,max response,[21],-2.79% (inactive)
same,outcome,[22],inactive
CNc1ccccc1,outcome,[1],inactive
CC(=O)Nc1cccc(C)c1,outcome,[1],inactive
CC(=O)OCc1ccco1,outcome,[1],inactive
CCOC(=O)C1OC1c1ccccc1 (stereo not drawn),outcome,[1],inactive
Cc1cccc([N+](=O)[O-])c1C,outcome,[1],inactive
CCCCCCCC/C=C\CCCCCCCC(=O)OC[C@@H](O)[C@H]1OC[C@H](O)[C@H]1O,outcome,[1],inactive
NC(N)=O,outcome,[1],inactive
CC(=NC#N)N(C)Cc1ccc(Cl)nc1,outcome,[1],inactive
same,max response,[11],24.8%
same,Potency,[12],inactive
same,Potency,[17],inactive
same,outcome,[3],inactive
same,max response,[18],-1.69%
same,Potency,[19],inactive
same,Potency,[14],inactive
same,max response,[4],-1.52%
same,max response,[5],-19.1% (inactive)
same,Potency,[23],inactive
same,activation,[15],-5.43% (inactive)
same,activation,[24],-0.278% (inactive)
same,activation,[6],0.519% (inactive)
same,max response,[7],-1.88% (inactive)
same,Potency,[8],inactive
same,max response,[9],-5.31% (inactive)
same,max response,[10],-11.8% (inactive)
same,Potency,[16],inactive
same,max response,[21],2.55% (inactive)
same,outcome,[22],inactive
